The supplement of paper PMC6555819

Tests used:
Assay in all cases: PBM binding z-score (relative to random genomic background probes); higher = stronger binding; sequences stand for … in GC…GCGATTGACAGCGTAGAATGAAGG
[1] = tested on: FXR:RXRa (NR concentration 270 nM, RXRa partner concentration 90 nM)
Outline: (§1)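 On custom Agilent 4×180K arrays, double-stranded probes with 34-nt variable regions carried direct-repeat seeds, single-nucleotide variants, half-site ablations or random human genomic background. Ligand-free nuclear receptor dimers were applied for 1 h, and binding was read with antibodies against each partner (one per run). Binding z-scores come from regression-normalized fluorescence, with the random background probes as reference.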

[2] = tested on: LXRa:RXRa (NR concentration 270 nM, RXRa partner concentration 90 nM)
Outline: as §1

[3] = tested on: LXRa homodimer (NR concentration 270 nM)
Outline: as §1

[4] = tested on: LXRb:RXRa (NR concentration 270 nM, RXRa partner concentration 90 nM)
Outline: as §1

[5] = tested on: LXRb homodimer (NR concentration 270 nM)
Outline: as §1

[6] = tested on: PPARa:RXRa (NR concentration 270 nM, RXRa partner concentration 90 nM)
Outline: as §1

[7] = tested on: PPARg:RXRa (NR concentration 180 nM, RXRa partner concentration 90 nM)
Outline: as §1

[8] = tested on: PPARg:RXRa 270nM:90nM, anti-RXR (NR concentration 270 nM, RXRa partner concentration 90 nM)
Outline: as §1

[9] = tested on: PPARg:RXRa 30nM:10nM, anti-RXR (NR concentration 30 nM, RXRa partner concentration 10 nM)
Outline: as §1

[10] = tested on: PPARg:RXRa 90nM:30nM, anti-RXR (NR concentration 90 nM, RXRa partner concentration 30 nM)
Outline: as §1

Sequence	PBM binding z-score [1]	PBM binding z-score [2]	PBM binding z-score [3]	PBM binding z-score [4]	PBM binding z-score [5]	PBM binding z-score [6]	PBM binding z-score [7]	PBM binding z-score [8]	PBM binding z-score [9]	PBM binding z-score [10]
TCATATAGGTAAATGCTAGGTGAAAGGCCGATCT	0.626	1.07	0.239	0.994	0.0512	1.93	1.81	3.17	3.62	3.95
TCATATCGGTAAATGCTAGGTGAAAGTCCGATCT	0.228	0.361	0.17	0.39	0.0158	0.778	0.243	2.06	3.69	2.84
AGTCAAAGTTCACTCGGTAACGTAAGATTCAGCT	5.02	5.41	3.18	3.38	1.27	4.24	5.6	5.93	2.54	4.94
TCTTCTAGGTCAACGATGGTCAGCTAATCTGCTA	4	3.57	0.955	2.54	2.65	4.34	6.09	5.82	5.08	5.64
TCTTGTAGATCCAGCAGGTTAAGAAAGCCTGAGT	0.108	0.186	-0.293	0.284	-0.208	0.342	-0.483	1.03	2.62	1.84
TTACCTAGGTGAAAGGTCGTTGATGCACGCCTTG	3.04	2.96	0.393	2.74	-0.415	5.66	10.4	9.22	9.2	10.2
ACTATTAGTTGAGACGAGGGCAACCGATAGGTTG	0.538	0.128	0.022	0.22	0.0471	0.636	0.774	0.555	0.376	0.316
CATAGCAGGCCAATCTGGGTCACTCAAGGCTTGA	0.72	1.46	-0.00669	0.604	0.0178	3.01	2.72	2.73	0.652	2.05
CGAACTAGGTCATTGACAGGCCAGTGAATAGTAA	4.02	2.69	-0.0414	1.9	-0.365	4.67	7.02	6.4	3.9	5.91
ACTAGCAAGCCAAGTTTGGGTCACTCAAACAAAG	-0.12	-0.258	-0.55	0.443	-0.728	0.909	-0.253	0.132	-0.505	-0.56
CCACGGAGGACAACAGGAGGTCAGAGCTGCCAGA	1.09	2.38	2.44	1.7	-0.198	2.21	0.672	0.164	-0.705	-0.441
CGTCCAAGGTCAATGCCAGGTCAGTGAAAGCATT	7.1	5.52	3.08	4.42	1.04	5.11	4.05	4.59	1.16	3.45
CGAACTAGGTCAGAACAGGACAGTGAGGGATGAT	1.59	0.807	-0.0765	0.315	-0.376	2.96	5.04	4.45	1.74	3.43
ATATGTAGGTTAAGGGTCATTAAGGTTGGTTCGC	5.05	4.87	2.72	4.3	0.865	6.59	11.6	9.59	10.3	10.7
TCTTGTAGATCAGAGGTTAAGAAAGCCGAAGCCT	0.507	1.04	-0.0177	1.4	-0.128	2.87	4.35	5.58	4.79	5.63
CCTTACGGGTCAAGGTTATAACACGGGTGGTACG	5.53	3.71	0.233	3.44	0.254	5.22	4.63	4.8	2.22	3.94
AGAACGAGGGCACGCTGAGTTGTTAGCAGAGTAG	0.878	0.882	-0.742	0.17	-1.13	2.18	1.94	1.79	0.32	1.16
GATACAGGGTCACCTAGAGGCCAGAGTATGGAAA	6.92	4.72	-0.102	3.99	-0.035	5.79	6.93	6.02	2.71	4.91
CCTACTGGGCCAAAGGTTATTGATTCCAATGCTC	0.648	1.32	0.345	1.76	-0.363	5.33	10.4	9.22	8.72	10.5
TCTAGGTGGTCACGGAGGTCACACACGACGGGTA	3.81	3.68	2.06	3.28	0.0895	4.01	3.58	4.2	3.06	3.96
GCTAATTGGTCAGTAAAAGGTCACACACCGGTCG	3.55	4.31	5.15	4.41	1.19	4.8	3.38	4.52	2.45	3.96
ACAGACAGGTGAGTGAAGGTAACACAGCTGGACG	0.433	0.227	-0.295	-0.073	-0.319	0.307	1.16	0.43	0.00598	0.0299

Sequence	PBM binding z-score [1]	PBM binding z-score [2]	PBM binding z-score [3]	PBM binding z-score [4]	PBM binding z-score [5]	PBM binding z-score [6]	PBM binding z-score [7]	PBM binding z-score [8]	PBM binding z-score [9]	PBM binding z-score [10]
AGAACGAGGGCACGCTGAGTGGATAGCAGAGTAG	0.65	0.494	-0.357	-0.0395	-1.03	1.77	1.99	1.64	0.26	1.29
CAAACTAGGTCACGGGAAGGTCAAAGTCCGCATG	6.63	5.83	4.52	5.56	0.929	6.51	10.1	7.81	6.78	7.95
CAAACTAGGTTACGAAAGGTCAAAGTCGAATGAC	5.93	8.59	8.28	7.69	2.88	6.1	8.03	7.02	4.81	6.47
CCGACTGGGGCAAAGGTTACCATACTCAGTACGA	1.57	1.66	0.0551	2.1	-0.895	5.49	11.2	9.84	8.71	11.5
CTGACTGGGGCAGAAAGGTTACCATACCATCCGG	0.933	1.01	0.207	1.5	-0.293	2.65	2.32	3	1.18	2.35
ATCTCTAAGTAAGACTCAGTTCAGTGAAGAACGC	0.404	0.702	0.509	0.112	0.924	0.0114	-0.0993	0.324	0.0174	0.392
ATCTCTAGGTAACCAAGTTCATTGAATGCCGAAC	0.729	2.12	2.71	1.66	1.1	2.14	1.04	1.24	0.578	0.937
CAAACTAGGTCAGAGAGGTCAAAGTCCGTGCGTA	6.28	6.16	6.8	5.36	1.48	6.07	8.4	7.06	4.96	7.01
TATACAGGGTCAAAGGCCAGAGGACGAATGTCGA	7.18	6.58	2.34	4.72	2.59	5.98	8.38	7.61	5.3	7.21
GCGACTGGGTCATCAGCAGGTTACCATAACTTAA	2.66	1.93	-0.34	2.04	-1.03	4.06	5.18	4.73	1.52	3.88
CCTATAAGTTGACCATAAGGGCAACCGAAGCTCG	1.36	0.588	0.467	0.379	0.387	0.93	0.632	0.292	0.0132	-0.0263
CCTACTGTGCCATCAGGTCATTGATATCAACGTT	2.23	2.1	2.57	2.75	1.14	2.82	2.29	3.15	1.39	2.7
GTACCAAGGTTAATAGGTCGTTGATGAGTAGGCG	2.13	1.67	0.289	1.34	-0.213	3.18	3	3.43	1.01	2.5
TCTAGCAGGCCAGAGGATCACTCAAGAGGTACGG	-0.551	-0.271	-0.763	-0.773	-1.43	-0.206	0.826	1.2	1.53	1.43
CGTAGCAGGCCAATCTGGGTCACTCAAGGCTTGA	0.309	0.88	-0.711	0.262	-0.737	2.6	2.21	2.03	-0.188	1.08
CGGACTGGGGCAGAAAGGTTACCATACCATCCGG	0.574	0.739	-0.05	1.25	-0.31	2.7	2.62	3.46	1.89	2.62
TCTTGTAGATCACGCAGGTTAAGAAAGCCTGAGT	0.613	0.539	-0.162	0.551	-0.17	1.09	-0.0924	1.37	2.72	1.89
CAAACTAGGGCACAGAGGTCAAAGTCCGTGCGTA	5.59	5.41	5.74	4.88	1.2	5.71	7.92	6.9	4.71	6.59
TTACCAAGGTGATCTGAGGTCGTTGATCCAACTC	1.9	3.07	0.554	1.78	-0.164	1.78	0.169	0.846	0.216	0.651
CCTTGCAGGCCAGGGTCACTCAAGCATTTCGCTT	2.3	1.82	-0.569	1.99	-1.06	3.29	1.01	2.11	-0.339	1.02
TAGCCTAGGTCATTCAGGGACCAGTATAGAAAGC	4.75	3.39	0.547	2.25	0.504	3.62	2.01	2.24	0.478	1.37
CCTACTGGGCCAAGGGTCATTGATTCCAATGCTC	2.79	2.59	0.211	2.63	-0.578	5.27	10.2	9.04	8.43	10.2
